{"source": "PubChem BioAssay AID504710", "about": "(Sanford-Burnham Center for Chemical Genomics, 2011)", "note": "Calls of active or inactive are those of the source.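 How the source made its calls: active means inhibition reaching about 16% in any single replicate (limit read from the data); inactive means the rest.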"}
{"biological_target": "Hexokinase HKDC1 (Homo sapiens) (UniProt Q2TB90)", "sequence (Q2TB90 whole entry, looked up)": "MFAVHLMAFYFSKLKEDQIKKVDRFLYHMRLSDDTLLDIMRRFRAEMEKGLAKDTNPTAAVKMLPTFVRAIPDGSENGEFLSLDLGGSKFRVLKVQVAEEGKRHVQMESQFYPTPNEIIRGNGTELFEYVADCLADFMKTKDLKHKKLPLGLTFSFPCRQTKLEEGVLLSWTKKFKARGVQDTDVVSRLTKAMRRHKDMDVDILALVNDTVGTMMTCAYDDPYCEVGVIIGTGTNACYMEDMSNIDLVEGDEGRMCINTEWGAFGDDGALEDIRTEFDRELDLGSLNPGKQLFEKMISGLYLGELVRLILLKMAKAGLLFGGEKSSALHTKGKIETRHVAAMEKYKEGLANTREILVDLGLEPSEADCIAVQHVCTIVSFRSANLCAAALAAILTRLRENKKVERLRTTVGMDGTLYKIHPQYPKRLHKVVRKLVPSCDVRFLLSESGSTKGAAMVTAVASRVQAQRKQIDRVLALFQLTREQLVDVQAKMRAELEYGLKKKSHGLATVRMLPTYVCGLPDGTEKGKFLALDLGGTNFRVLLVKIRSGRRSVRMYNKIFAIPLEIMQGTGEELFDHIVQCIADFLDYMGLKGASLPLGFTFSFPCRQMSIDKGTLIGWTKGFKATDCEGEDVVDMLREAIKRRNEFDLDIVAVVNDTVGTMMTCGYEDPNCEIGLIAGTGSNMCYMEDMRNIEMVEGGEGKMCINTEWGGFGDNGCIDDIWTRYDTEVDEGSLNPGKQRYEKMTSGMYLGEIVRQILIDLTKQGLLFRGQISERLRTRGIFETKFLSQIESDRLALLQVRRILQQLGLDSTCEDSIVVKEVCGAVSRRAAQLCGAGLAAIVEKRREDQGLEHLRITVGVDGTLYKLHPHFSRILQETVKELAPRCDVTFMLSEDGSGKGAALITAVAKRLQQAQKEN", "assay": "HKDC1 hexokinase inhibitors, confirmation, biochemical, single concentration (AID 504710)", "details": "recombinant HKDC1, G6PDH/diaphorase/resazurin fluorescence; at 20 µM; stronger effect = higher value"}
{"smiles": "CCN=C1NN=C(c2ccc(C)cc2)CS1", "inhibition": "-52% (inactive)"}
{"smiles": "Cc1nonc1C(=O)N/N=C/c1ccc(O)cc1O", "inhibition": "-33.6% (inactive)"}
{"smiles": "Cc1cc(C)n2nc(SCc3nnc(SCc4ccccc4C)s3)nc2n1", "inhibition": "69.2% (active)"}
{"smiles": "CC(NC(=O)c1sc2cc([N+](=O)[O-])ccc2c1Cl)C(C)(C)C", "note": "(configuration not stated)", "inhibition": "-39.3% (inactive)"}
{"smiles": "Cc1cc(C)n2cc(CSc3nnc(-c4ccccc4)c(-c4ccccc4)n3)nc2n1", "inhibition": "38.5% (active)"}
{"smiles": "COc1ccccc1NC(=S)NN=C(C)c1ccccn1", "inhibition": "-61% (inactive)"}
{"smiles": "O=C(O)c1ccc(NC2=C/C(=N/S(=O)(=O)c3ccccc3)c3ccccc3C2=O)cc1", "inhibition": "76% (active)"}
{"smiles": "O=C(O)CSc1cc(NS(=O)(=O)c2cccc([N+](=O)[O-])c2)c2ccccc2c1O", "inhibition": "47.9% (active)"}
{"smiles": "COc1ccc(C(=O)c2coc3c2C(=O)C(=O)c2ccccc2-3)cc1", "inhibition": "44.8% (active)"}
{"smiles": "COCC(=O)OC1CCn2c1nc1c2C(=O)C(C)=C(NC(C)=O)C1=O", "note": "(configuration not stated)", "inhibition": "79.4% (active)"}
{"smiles": "Cc1nc2c(c(=O)c3ccccc3n2C)c(=O)n1-c1ccccc1", "inhibition": "56% (active)"}
{"smiles": "S=C(NN=C(c1ccccc1)c1ccccn1)N(Cc1ccccn1)Cc1ccccn1", "inhibition": "-59.4% (inactive)"}
{"smiles": "Cc1cc2nnc(SCC(=O)Nc3cc(S(=O)(=O)N4CCOCC4)ccc3Cl)n2c2ccccc12", "inhibition": "37.4% (active)"}
{"smiles": "O=C(NCCc1ccccc1)c1cnn2c(C(F)F)cc(C3CC3)nc12", "inhibition": "59.8% (active)"}
{"smiles": "O=C1C=C(c2c(O)ccc3ccccc23)c2ccccc2C1=O", "inhibition": "78.1% (active)"}
{"smiles": "O=C(O)c1cc(O)c2c(c1)[C@H]([C@H]1c3cc(C(=O)O)cc(O)c3C(=O)c3c(O[C@@H]4O[C@H](CO)[C@@H](O)[C@H](O)[C@H]4O)cccc31)c1cccc(OC3O[C@H](CO)[C@@H](O)[C@H](O)[C@H]3O)c1C2=O", "note": "(some centres not stated)", "inhibition": "52.1% (active)"}
{"smiles": "O=C1C(Cl)=C(NCCc2ccccc2)C(=O)c2ccccc21", "inhibition": "59.5% (active)"}
{"smiles": "O=C1C(SCCO)=C(SCCO)C(=O)c2ccccc21", "inhibition": "84.1% (active)"}
{"smiles": "COc1cc(C2c3c([nH]c(=O)[nH]c3=O)Nc3ccc4ccccc4c32)cc(OC)c1OC", "note": "(configuration not stated)", "inhibition": "43.5% (active)"}
{"smiles": "COc1cc(/C=C2\\SC(c3ccc(C)cc3)=NC2=O)ccc1O", "inhibition": "32.2% (active)"}
{"smiles": "CCc1ccc(S(=O)(=O)/N=C2/C=C(Sc3ncn[nH]3)C(=O)c3ccccc32)cc1", "inhibition": "73% (active)"}
{"smiles": "COC(=O)c1cc(C)nc2c1C(=O)C(=O)C=C2N1CCOCC1", "inhibition": "65.8% (active)"}
{"smiles": "O=C(COC(=O)c1n[nH]c2ccccc12)c1cccc(Br)c1", "inhibition": "-30.5% (inactive)"}
{"smiles": "Cc1cccc(C)c1Nc1nnc(SCc2cn3cccc(C)c3n2)s1", "inhibition": "54.1% (active)"}
{"smiles": "CC(=O)N1CCN(C2c3cccc4cccc(c34)C2NS(=O)(=O)c2ccccc2)CC1", "note": "(configuration not stated)", "inhibition": "-45.3% (inactive)"}
{"smiles": "Cc1ccc(S(=O)(=O)/N=C2\\C=C(Nc3cccc(C(=O)O)c3)C(=O)c3ccccc32)cc1", "inhibition": "79.9% (active)"}
{"smiles": "O=C(O)c1ccccc1-c1c2cc(I)c(=O)c(I)c-2oc2c(I)c(O)c(I)cc12", "inhibition": "43.5% (active)"}
{"smiles": "COCc1cc(C2C(C(=O)c3ccco3)=C(O)C(=O)N2CCOCCO)ccc1O", "note": "(configuration not stated)", "inhibition": "-40.1% (inactive)"}
{"smiles": "COC(=O)c1ccc(NC(=O)CSc2n[nH]c(-c3ccncc3)n2)cc1", "inhibition": "43% (active)"}
{"smiles": "O=C(NC(=S)NNC(=O)c1cnccn1)c1ccc(F)cc1", "inhibition": "-36.1% (inactive)"}
{"smiles": "CC(C)c1ccc(S(=O)(=O)/N=C2/C=C(Sc3ncn[nH]3)C(=O)c3ccccc32)cc1", "inhibition": "60.8% (active)"}
{"smiles": "O=C1C=C(NCc2ccccc2)c2ccccc2C1=O", "inhibition": "56% (active)"}
{"smiles": "COc1ccc(-n2c(C)cc(C(=O)CCl)c2C)cc1", "inhibition": "34.3% (active)"}
{"smiles": "O=C(O)c1ccc2ncsc2c1", "inhibition": "48.1% (active)"}
{"smiles": "O=S(=O)(NC1c2cccc3cccc(c23)C1N1CCNCC1)c1ccccc1", "note": "(configuration not stated)", "inhibition": "-94.7% (inactive)"}
{"smiles": "CCc1ccc(C2=NNC(=Nc3cccc(S(=O)(=O)N(C)C)c3)SC2)cc1", "inhibition": "-141% (inactive)"}
{"smiles": "CCOC(=O)C1=C(Cc2ccc(OC)cc2)C(=O)c2ccccc2C1=O", "inhibition": "55.8% (active)"}
